26 compounds from PubChem BioAssay (EPA / NIEHS) can be followed below.

Activity calls are given as the source filed them. The calls were made as follows: active = hit-call score of the fitted dose curve at least 0.9, where 1 is the maximum; inactive = score below 0.9.

Read-out in test [1]: E-selectin (Homo sapiens) (UniProt P16581)
The test is described as follows: BSK_SAg_Eselectin: BioMAP Diversity Plus: SAg Assay for Eselectin Biomarker Activity (AID 2283091). To be noted: primary human HUVEC with PBMC; actives raise or lower the signal. In outline: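 Human umbilical vein endothelial cells co-cultured with peripheral blood mononuclear cells, SAg system. E-selectin is measured by ELISA 24 h after dosing and fitted bidirectionally against DMSO. Cytotoxicity is checked by SRB staining of parallel cultures.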

Read-out in test [2]: Monokine induced gamma interferon (MIG), CXCL9 (gene 4283)
Put plainly: BSK_SAg_MIG: BioMAP Diversity Plus: SAg Assay for Monokine induced gamma interferon (MIG) Biomarker Activity (AID 2283092). To be noted: primary human HUVEC with PBMC; actives raise or lower the signal. In short, it runs like this: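 Endothelial cells and PBMC were co-cultured, exposed to test chemicals, and sampled 24 h later. MIG was measured by ELISA, and responses were fitted in both directions relative to DMSO.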

Test [3] is described as follows: BSK_SAg_PBMCCytotoxicity: PBMC Cytotoxicity Assessment in the BioMAP Diversity Plus: SAg Assay (AID 2283093).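 Also: PBMC viability measured as Alamar Blue reduction fluorescence at 546/580 nm; fitted both ways against DMSO so a hit may be loss or gain of signal.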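 As to AC50: PBMC superantigen activated with SEB plus TSST-1 one hour after compound addition.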 The settings on record: primary human HUVEC with PBMC. In short, it runs like this:
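Alamar Blue reduction (6 h, ex/em 546/580 nm) read after 90 h culture of PBMC pre-dosed 1 h then stimulated with SEB plus TSST-1, 20 ng/mL each. Gain or loss of signal fitted relative to DMSO.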

Read-out in test [4]: Interleukin-8 (IL8), CXCL8 (gene 3576)
The test is described as follows: BSK_SAg_IL8: BioMAP Diversity Plus: SAg Assay for Interleukin-8 (IL8) Biomarker Activity (AID 2283094). The settings on record: primary human HUVEC with PBMC; actives raise or lower the signal. In outline:
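HUVEC/PBMC co-culture, 24 h post-dose; IL-8 by ELISA. Gain or loss of signal fitted bidirectionally vs DMSO baseline.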

Test [5] is described as follows: BSK_SAg_Proliferation: Cell Proliferation Assessment in the BioMAP Diversity Plus: SAg Assay (AID 2283095).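 Also: relative cell number as total protein by SRB absorbance in sub-confluent culture.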 To be noted: primary human HUVEC with PBMC. In outline: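 HUVEC/PBMC co-culture, 96-well. TCA-fixed (10%), 0.1% SRB stain, A560 at 96 h. Protein content used as viability readout; bidirectional fitting vs DMSO control.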
The nature of test [6]: BSK_SAg_SRB: Viability Assessment in the BioMAP Diversity Plus: SAg Assay (AID 2283096).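 Also: cells read one day after compound addition; hits may be either gain or loss of signal compared with DMSO.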 The settings on record: primary human HUVEC with PBMC. In outline:
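SRB absorbance at 560 nm served as the viability read-out. Cells (HUVEC plus peripheral blood mononuclear cells) were TCA-fixed and stained 24 h post-dosing; activity fitted in both directions against DMSO controls.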

E-selectin (Homo sapiens), sequence (P16581 whole entry, looked up): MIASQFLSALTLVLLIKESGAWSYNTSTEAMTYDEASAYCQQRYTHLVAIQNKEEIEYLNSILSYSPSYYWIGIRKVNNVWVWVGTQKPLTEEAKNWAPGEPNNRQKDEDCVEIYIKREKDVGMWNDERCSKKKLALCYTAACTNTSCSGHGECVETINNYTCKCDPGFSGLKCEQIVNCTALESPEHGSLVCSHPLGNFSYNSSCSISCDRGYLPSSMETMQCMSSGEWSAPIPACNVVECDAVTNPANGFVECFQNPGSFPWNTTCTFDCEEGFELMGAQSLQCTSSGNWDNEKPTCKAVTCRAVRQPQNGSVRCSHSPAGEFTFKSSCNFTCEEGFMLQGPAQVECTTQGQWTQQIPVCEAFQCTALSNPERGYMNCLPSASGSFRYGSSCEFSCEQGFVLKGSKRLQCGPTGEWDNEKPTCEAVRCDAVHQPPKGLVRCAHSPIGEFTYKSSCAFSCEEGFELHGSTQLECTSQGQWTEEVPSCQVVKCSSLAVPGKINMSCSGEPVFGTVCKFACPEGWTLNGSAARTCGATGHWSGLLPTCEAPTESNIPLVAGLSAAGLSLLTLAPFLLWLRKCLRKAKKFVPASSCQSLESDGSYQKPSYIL

For `O=c1c(O)c(-c2ccc(O)c(O)c2)oc2cc(O)cc(O)c12`, the result in test [1], in test [2] and in test [4] was inactive. The AC50 is 13 µM (active) in test [3], 28.6 µM (active) in test [5] and 31 µM (active) in test [6].

For the compound `OC[C@@H](O)[C@@H](O)[C@H](O)[C@H](O)CO`, the result in test [1], in test [2], in test [3], in test [4] and in test [5] was inactive.

With `NS(=O)(=O)c1cc2c(cc1Cl)NCNS2(=O)=O`, the outcome in test [1], in test [2], in test [3], in test [4], in test [5] and in test [6] was inactive.

Take `CCCCCCCC=O`: the result in test [1], in test [2], in test [3], in test [4], in test [5] and in test [6] was inactive.

On to `Cc1cccc(Nc2cc(Cl)nc(SCC(=O)O)n2)c1C`, for which the result in test [1], in test [2], in test [3], in test [4], in test [5] and in test [6] was inactive.

As for `Cc1ccccc1Cl`, the outcome in test [1], in test [2], in test [3], in test [4], in test [5] and in test [6] was inactive.

As for `C1CCC(SSC2CCCCC2)CC1`, the AC50 was 32.7 µM (active) in test [1], 16.1 µM (active) in test [3] and 15 µM (active) in test [5]. For the same compound, the result in test [2], in test [4] and in test [6] was inactive.

Take `CC(=O)OC/C=C(\C)CCC=C(C)C`: the outcome in test [1], in test [2], in test [3], in test [4], in test [5] and in test [6] was inactive.

On to `C=CCc1ccc(O)c(OC)c1`, for which the AC50 in test [1] is 4.26 µM (active). Moreover, the result in test [2], in test [3], in test [4], in test [5] and in test [6] was inactive.

Regarding `Nc1ccc(S(=O)(=O)c2ccc(N)cc2)cc1`, the outcome in test [1], in test [2], in test [3], in test [4], in test [5] and in test [6] was inactive.

On to `CCNc1cccc(C)c1`, for which the result in test [1], in test [2], in test [3], in test [4], in test [5] and in test [6] was inactive.

For `O=C(O)CCCCC(=O)O`, the outcome in test [1], in test [2], in test [3], in test [4], in test [5] and in test [6] was inactive.

Regarding `Cc1cc(=O)[nH]c(=S)[nH]1`, the result in test [1], in test [2], in test [3], in test [4], in test [5] and in test [6] was inactive.

On to `CC1(C)NC(=O)NC1=O`, for which the outcome in test [1], in test [2], in test [3], in test [4], in test [5] and in test [6] was inactive.

As for `COC(=O)c1ccc(O)cc1`, the outcome in test [1], in test [2], in test [3], in test [4], in test [5] and in test [6] was inactive.

On to `C[Si]1(C)O[Si](C)(C)O[Si](C)(C)O[Si](C)(C)O1`, for which the outcome in test [1], in test [2], in test [3], in test [4], in test [5] and in test [6] was inactive.

Take `CC(C)c1ccc(C(=O)N=C(N)N)cc1S(C)(=O)=O`: the outcome in test [1], in test [2], in test [3], in test [4], in test [5] and in test [6] was inactive.

For `O=[N+]([O-])C(CO)(CO)CO`, the result in test [1], in test [2], in test [3], in test [4] and in test [6] was inactive. Also, the concentration at half-maximal activity (AC50) in test [5] was 17.8 µM (active).

As to `CN[C@H]1CC[C@@H](c2ccc(Cl)c(Cl)c2)c2ccc(S(N)(=O)=O)cc21`, the half-maximal activity concentration (AC50) in test [1] is 20 µM (active); in test [2], 31.2 µM (active); in test [3] it was 20.5 µM (active); in test [4], 13.8 µM (active); in test [5], 12.4 µM (active); in test [6] it was 28.8 µM (active).

As to `Cc1ccc(C)c(C)c1`, the outcome in test [1], in test [2], in test [3], in test [4], in test [5] and in test [6] was inactive.

As to `CCCCCCCCCCO`, the outcome in test [1], in test [2], in test [3], in test [4], in test [5] and in test [6] was inactive.

Turning to `CCCCCCCCCCC`, the result in test [1], in test [2], in test [3], in test [4], in test [5] and in test [6] was inactive.

Turning to `CCCCN(CCCC)CCCC`, the outcome in test [1], in test [2], in test [3], in test [4], in test [5] and in test [6] was inactive.

For `Cc1nc(C)nc(N2C[C@@H](C)N(c3ccnc([C@@H](C)O)n3)[C@@H](C)C2)n1`, the outcome in test [1], in test [2], in test [3], in test [4], in test [5] and in test [6] was inactive.

Regarding `NC(=O)Cn1c(=O)cc(CCN2CCN(c3nccc4sccc34)CC2)c2ccc(F)cc21`, the outcome in test [1], in test [2], in test [3], in test [4], in test [5] and in test [6] was inactive.

On to `Cc1ccc(N(C)C)cc1`, for which the outcome in test [1], in test [2], in test [3], in test [4], in test [5] and in test [6] was inactive.

By AC50 is commonly meant the concentration at which the activity in the assay is half-maximal.
